Reference: the supplement of paper PMC11001985

compound: C#CCNC(=O)CCSSCCC(=O)NCCc1ccc(C=O)c(C=O)c1; test: lysine labeling ratio R10:1 (500 µM / 50 µM probe), SILAC-ABPP in living cells; higher = lower intrinsic lysine reactivity toward the probe, active = 2 or less; conditions: HeLa; probe concentrations 500 vs 50 µM
Method in brief: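 Forward and reverse SILAC label swaps were used with living light and heavy HeLa cells in PBS at room temperature, which were given an alkyne-tagged, disulfide-linked lysine probe at 50 µM or 500 µM. R is the per-lysine filtered median high-probe/low-probe MS1 peptide ratio, with the median then taken across both swap directions. Values are limited to 20.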

Sequence of UniProt O75054 (O75054 whole entry): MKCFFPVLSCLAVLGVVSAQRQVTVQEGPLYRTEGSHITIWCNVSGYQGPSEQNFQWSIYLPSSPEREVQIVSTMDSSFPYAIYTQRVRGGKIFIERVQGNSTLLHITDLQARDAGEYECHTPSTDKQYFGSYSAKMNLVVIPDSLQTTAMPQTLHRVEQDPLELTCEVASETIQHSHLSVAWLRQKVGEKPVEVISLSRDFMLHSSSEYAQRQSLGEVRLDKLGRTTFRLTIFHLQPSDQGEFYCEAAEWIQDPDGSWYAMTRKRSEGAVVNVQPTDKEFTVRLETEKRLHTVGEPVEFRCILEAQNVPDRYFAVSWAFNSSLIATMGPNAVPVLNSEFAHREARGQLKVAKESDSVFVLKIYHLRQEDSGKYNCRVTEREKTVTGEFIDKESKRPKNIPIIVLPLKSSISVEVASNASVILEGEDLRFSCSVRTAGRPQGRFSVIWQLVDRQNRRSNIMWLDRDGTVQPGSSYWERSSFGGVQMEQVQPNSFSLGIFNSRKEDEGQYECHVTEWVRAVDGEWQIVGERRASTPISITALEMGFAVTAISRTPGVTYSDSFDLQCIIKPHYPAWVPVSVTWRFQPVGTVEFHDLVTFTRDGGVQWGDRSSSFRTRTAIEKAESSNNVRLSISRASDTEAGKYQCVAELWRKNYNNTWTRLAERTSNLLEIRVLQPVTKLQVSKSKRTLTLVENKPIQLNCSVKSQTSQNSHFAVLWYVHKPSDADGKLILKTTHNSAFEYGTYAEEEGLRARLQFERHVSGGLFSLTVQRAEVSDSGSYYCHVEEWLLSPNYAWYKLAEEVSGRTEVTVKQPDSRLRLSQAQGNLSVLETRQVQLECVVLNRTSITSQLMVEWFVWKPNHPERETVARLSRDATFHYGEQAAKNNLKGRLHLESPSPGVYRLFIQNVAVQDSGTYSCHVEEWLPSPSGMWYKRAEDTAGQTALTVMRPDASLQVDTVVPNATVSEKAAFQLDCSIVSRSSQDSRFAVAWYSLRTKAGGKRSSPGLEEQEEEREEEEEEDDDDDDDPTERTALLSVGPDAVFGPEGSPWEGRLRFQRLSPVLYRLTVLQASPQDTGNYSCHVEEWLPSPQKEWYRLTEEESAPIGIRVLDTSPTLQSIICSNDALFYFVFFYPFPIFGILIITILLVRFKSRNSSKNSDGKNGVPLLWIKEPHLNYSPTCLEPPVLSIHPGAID
Sequence of UniProt P49184 (P49184 whole entry): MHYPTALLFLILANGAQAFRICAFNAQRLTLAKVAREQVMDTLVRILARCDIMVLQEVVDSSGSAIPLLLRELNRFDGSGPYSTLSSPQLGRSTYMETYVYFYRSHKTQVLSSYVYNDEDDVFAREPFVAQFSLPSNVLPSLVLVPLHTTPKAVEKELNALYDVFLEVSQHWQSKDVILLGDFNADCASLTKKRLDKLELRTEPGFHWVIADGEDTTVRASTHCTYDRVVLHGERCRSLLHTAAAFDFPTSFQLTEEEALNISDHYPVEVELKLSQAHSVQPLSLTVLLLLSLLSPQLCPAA
Sequence of UniProt P26641 (P26641 whole entry): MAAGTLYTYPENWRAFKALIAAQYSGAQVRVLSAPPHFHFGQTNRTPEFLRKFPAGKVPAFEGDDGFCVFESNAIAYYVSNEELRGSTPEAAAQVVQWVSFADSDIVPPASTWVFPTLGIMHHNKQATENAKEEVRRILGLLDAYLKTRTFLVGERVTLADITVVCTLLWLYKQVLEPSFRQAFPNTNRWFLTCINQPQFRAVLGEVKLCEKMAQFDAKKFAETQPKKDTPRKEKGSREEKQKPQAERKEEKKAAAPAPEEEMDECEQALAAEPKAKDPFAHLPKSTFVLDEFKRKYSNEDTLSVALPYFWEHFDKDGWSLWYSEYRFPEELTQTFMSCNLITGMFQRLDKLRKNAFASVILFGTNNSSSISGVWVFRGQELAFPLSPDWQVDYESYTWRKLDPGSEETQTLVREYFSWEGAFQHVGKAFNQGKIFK
Sequence of UniProt Q5XKE5 (Q5XKE5 whole entry): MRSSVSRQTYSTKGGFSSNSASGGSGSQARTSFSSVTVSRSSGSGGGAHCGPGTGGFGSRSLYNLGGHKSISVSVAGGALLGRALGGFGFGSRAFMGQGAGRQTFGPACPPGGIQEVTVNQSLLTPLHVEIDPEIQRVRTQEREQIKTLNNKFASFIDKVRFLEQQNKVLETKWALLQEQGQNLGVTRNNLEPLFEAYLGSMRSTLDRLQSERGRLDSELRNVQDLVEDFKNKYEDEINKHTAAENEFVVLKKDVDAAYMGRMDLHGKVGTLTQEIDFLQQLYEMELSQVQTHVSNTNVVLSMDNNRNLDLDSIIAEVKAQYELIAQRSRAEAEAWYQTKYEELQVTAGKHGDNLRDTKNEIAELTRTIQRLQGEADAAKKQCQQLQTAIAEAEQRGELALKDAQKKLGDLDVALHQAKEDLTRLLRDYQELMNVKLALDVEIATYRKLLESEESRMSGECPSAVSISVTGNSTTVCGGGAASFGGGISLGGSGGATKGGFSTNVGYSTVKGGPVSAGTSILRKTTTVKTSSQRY
Sequence of UniProt P05556 (P05556 whole entry): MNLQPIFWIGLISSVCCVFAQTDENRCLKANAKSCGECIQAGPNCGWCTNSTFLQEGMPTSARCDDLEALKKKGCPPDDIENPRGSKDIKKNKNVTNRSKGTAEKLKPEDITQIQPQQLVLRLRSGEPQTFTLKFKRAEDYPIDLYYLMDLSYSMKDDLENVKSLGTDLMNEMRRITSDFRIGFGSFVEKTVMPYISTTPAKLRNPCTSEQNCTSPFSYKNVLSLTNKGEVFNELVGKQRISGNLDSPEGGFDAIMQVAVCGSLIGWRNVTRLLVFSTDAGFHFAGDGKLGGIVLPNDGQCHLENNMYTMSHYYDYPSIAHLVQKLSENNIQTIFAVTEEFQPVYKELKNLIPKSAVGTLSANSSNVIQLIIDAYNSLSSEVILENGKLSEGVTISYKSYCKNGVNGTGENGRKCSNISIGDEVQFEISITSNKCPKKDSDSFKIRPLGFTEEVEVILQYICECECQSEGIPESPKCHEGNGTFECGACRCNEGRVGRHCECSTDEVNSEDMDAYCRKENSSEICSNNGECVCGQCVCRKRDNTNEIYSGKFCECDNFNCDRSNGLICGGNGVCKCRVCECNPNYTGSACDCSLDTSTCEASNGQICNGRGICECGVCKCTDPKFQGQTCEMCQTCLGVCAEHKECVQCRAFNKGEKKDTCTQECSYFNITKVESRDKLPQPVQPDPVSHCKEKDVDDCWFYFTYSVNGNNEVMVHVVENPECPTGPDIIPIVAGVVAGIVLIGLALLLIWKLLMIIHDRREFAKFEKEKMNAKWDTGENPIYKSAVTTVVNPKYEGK
Sequence of UniProt P49257 (P49257 whole entry): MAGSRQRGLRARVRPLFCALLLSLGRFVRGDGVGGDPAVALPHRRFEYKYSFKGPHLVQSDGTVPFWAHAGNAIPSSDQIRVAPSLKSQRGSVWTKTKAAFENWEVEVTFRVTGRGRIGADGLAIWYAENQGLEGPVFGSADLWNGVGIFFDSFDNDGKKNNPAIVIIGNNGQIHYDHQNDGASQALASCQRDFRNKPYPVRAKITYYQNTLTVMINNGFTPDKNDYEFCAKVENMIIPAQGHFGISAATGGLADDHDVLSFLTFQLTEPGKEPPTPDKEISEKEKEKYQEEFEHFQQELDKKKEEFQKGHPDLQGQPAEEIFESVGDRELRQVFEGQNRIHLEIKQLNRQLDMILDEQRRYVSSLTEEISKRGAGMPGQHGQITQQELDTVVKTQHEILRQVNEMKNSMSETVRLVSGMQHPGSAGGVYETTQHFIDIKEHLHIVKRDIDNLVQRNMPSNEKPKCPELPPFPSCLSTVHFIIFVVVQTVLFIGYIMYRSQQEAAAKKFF
Sequence of UniProt Q01974 (Q01974 whole entry): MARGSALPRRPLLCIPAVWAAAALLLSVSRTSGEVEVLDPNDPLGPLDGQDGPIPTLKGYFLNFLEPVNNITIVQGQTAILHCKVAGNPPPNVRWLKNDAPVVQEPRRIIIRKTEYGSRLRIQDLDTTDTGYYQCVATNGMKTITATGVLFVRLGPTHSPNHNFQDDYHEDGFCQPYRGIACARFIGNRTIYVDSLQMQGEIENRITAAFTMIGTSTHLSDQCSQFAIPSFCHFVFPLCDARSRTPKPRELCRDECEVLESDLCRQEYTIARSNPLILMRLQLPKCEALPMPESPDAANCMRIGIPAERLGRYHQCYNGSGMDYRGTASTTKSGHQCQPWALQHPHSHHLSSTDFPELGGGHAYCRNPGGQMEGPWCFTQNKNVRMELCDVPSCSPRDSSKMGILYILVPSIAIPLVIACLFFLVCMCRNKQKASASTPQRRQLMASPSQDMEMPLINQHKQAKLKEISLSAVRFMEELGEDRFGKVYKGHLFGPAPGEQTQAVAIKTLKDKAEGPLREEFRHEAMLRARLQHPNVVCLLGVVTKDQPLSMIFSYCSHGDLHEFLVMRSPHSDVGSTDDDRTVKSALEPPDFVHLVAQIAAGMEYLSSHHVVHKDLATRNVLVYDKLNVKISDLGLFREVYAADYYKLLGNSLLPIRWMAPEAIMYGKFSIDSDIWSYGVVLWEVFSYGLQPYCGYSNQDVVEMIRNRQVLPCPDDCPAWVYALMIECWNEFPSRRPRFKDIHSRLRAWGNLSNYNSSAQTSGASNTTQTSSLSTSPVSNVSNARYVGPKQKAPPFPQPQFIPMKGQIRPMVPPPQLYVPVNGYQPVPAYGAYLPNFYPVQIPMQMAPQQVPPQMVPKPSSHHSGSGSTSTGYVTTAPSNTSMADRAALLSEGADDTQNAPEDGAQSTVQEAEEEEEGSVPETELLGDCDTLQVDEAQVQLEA
Sequence of UniProt Q10589 (Q10589 whole entry): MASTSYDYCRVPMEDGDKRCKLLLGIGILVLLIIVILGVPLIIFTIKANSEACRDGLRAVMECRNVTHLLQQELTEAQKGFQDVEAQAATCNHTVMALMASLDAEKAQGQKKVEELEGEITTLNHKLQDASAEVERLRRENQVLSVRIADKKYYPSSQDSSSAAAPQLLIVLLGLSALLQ

Lysine labeling ratio R10:1, inactive:
RPL35A (lysine site: K95) (UniProt P18077) 3.1
LMAN1 (lysine site: K372) (UniProt P49257) 2.72
UniProt Q8WXI7 (lysine site: K14239) 4.55
SPTAN1 (lysine site: K2052) (UniProt Q13813) 3.09
PRDX1 (lysine site: K197) (UniProt Q06830) 2.6
SERPINH1 (lysine site: K190) (UniProt P50454) 2.12
ROR2 (lysine site: K97) (UniProt Q01974) 6.68
UniProt P09758 (lysine site: K84) 5.29
UniProt Q5XKE5 (lysine site: K253) 2.87
PDCD6IP (lysine site: K303) (UniProt Q8WUM4) 2.47
UniProt P61160 (lysine site: K381) 2.7
BST2 (lysine site: K126) (UniProt Q10589) 4.11
PDIA3 (lysine site: K347) (UniProt P30101) 5.72
HNRNPA1 (lysine site: K8) (UniProt P09651) 4.27
ASPH (lysine site: K552) (UniProt Q12797) 4.2
ITGB1 (lysine site: K100) (UniProt P05556) 10.5
ANXA1 (lysine site: K185) (UniProt P04083) 3.58
UniProt Q9UKX5 (lysine site: K256) 5.46
VIM (lysine site: K334) (UniProt P08670) 5.58
ENAH (lysine site: K559) (UniProt Q8N8S7) 2.92
EPHB2 (lysine site: K158) (UniProt P29323) 2.25
GPI (lysine site: K34) (UniProt P06744) 2.53
UniProt P25705 (lysine site: K175) 2.16
UniProt Q9UHN6 (lysine site: K376) 3.02
IGSF3 (lysine site: K884) (UniProt O75054) 4.12
EEF1G (lysine site: K401) (UniProt P26641) 2.74
UniProt P62888 (lysine site: K44) 2.17
IGSF3 (lysine site: K888) (UniProt O75054) 4.12
PFN1 (lysine site: K127) (UniProt P07737) 2.19
RPL4 (lysine site: K294) (UniProt P36578) 3.4

Lysine labeling ratio R10:1, active:
PAICS (lysine site: K247) (UniProt P22234) 1.41
UniProt Q15149 (lysine site: K1725) 1.57
XRCC6 (lysine site: K299) (UniProt P12956) 1.09
ITGA4 (lysine site: K526) (UniProt P13612) 1.76
WDR1 (lysine site: K7) (UniProt O75083) 0.76
LRPAP1 (lysine site: K182) (UniProt P30533) 0.73
UniProt P60660 (lysine site: K26) 1.69
ITGA2 (lysine site: K884) (UniProt P17301) 1.93
DNASE1L1 (lysine site: K107) (UniProt P49184) 1.25
PTK7 (lysine site: K518) (UniProt Q13308) 1.76
